Luciferase inh: qHTS Assay for Inhibitors of Firefly Luciferase | Potency, µM (highest dose often 57.1 µM), inactives show top-dose activity change, negative = inhibition, actives largely listed as inhibitors | AID 411, 2009 | Luciferin 4-monooxygenase (Photinus pyralis), P08659 | purified firefly luciferase, luminescence, 8 min | 72,000 tested, 2.2% active; also: nearly all actives have a fitted effect of over 40% in size
Target sequence (P08659 whole entry, looked up): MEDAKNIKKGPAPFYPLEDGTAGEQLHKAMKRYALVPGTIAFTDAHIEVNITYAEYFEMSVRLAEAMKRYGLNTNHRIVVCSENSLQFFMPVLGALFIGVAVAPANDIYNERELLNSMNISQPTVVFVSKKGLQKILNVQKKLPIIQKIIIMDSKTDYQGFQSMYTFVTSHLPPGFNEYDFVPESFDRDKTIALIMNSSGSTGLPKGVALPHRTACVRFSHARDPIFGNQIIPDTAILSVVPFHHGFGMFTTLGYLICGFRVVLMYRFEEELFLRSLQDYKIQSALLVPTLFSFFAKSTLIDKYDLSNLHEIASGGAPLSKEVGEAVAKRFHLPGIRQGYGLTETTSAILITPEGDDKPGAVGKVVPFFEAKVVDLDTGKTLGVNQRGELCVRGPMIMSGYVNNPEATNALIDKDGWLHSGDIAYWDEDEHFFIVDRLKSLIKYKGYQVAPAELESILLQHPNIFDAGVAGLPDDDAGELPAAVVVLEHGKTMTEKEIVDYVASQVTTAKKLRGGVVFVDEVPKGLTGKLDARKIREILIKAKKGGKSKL
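Compounds were tested as concentration series (qHTS) against purified P. pyralis luciferase with luciferin and 10 uM ATP in 50 mM imidazole pH 7.2, 50 mM KCl, 7 mM MgCl2, 0.01% Tween 20, 0.05% BSA. Luminescence was read after 8 min at ambient temperature.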
Pol III holo inh: qHTS Assay for Inhibitors of DNA Polymerase III Holoenzyme System; 71,000 tested, 0.25% active; AID 603, 2007; Potency, µM (series often up to 57.1 µM), inactives show at the top dose activity change, negative = inhibition; reconstituted DNA polymerase III holoenzyme replication, biochemical
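Reconstituted *E. coli* holoenzyme (0.35 nM Pol III, 1 nM beta, 154 nM SSB, 2 nM primase) was preincubated with compound for 15 min at RT. Synthesis on 1.4 nM ssM13Gori ran 35 min, then was stopped with PicoGreen/EDTA and read as dsDNA fluorescence.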
Tau fil binding: qHTS Assay for Tau Filament Binding. recombinant tau filaments, thioflavin S fluorescence, 15 h; filaments grown with octadecylsulfate alongside compound. Potency, µM (doses to about 57.1 µM), without a hit: at the highest dose activity change, negative = inhibition. 71,000 tested, 2% active;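 also: actives lower thioflavin S fluorescence by blocking filaments or displacing dye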
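Assay mix: 1 uM His-tagged tau, 30 uM sodium octadecylsulfate, thioflavine S dye in HEPES/NaCl/DTT buffer. Compound is added prior to the inducer. Fluorescence after 15 h at 37 C.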
ALOX15 inhib: qHTS Assay for Inhibitors of 15-hLO (15-human lipoxygenase); purified 15hLO-1, xylenol orange hydroperoxide absorbance; Potency, µM (top dose mostly 57.1 µM), without a hit: at the top dose activity change, negative = inhibition, hits mostly inhibitors; Polyunsaturated fatty acid lipoxygenase ALOX15 (Homo sapiens), P16050; 74,000 tested, 1.4% active; also: nearly all actives have a fitted effect of over 55% in size
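Compounds were preincubated 15 min at room temperature with 40 nM purified human enzyme (25 mM Hepes pH 7.5, 0.01% Triton X-100); 50 uM arachidonic acid reacted 6 min. Fe-xylenol orange detection, 30 min, absorbance ratio 573/405 nm.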
Bst PK mod: Pyruvate Kinase; AID 361, 2006; 51,000 tested, 1.2% active; Potency, µM; purified pyruvate kinase, luminescence ATP production; ribose 5-phosphate activator present at AC10; in the data active = potency below about 11 µM; inconclusive = mostly about 12 µM to 25 µM;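 the screen sought inhibitors and activators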;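 also: scaled between full activation by ribose 5 phosphate and full inhibition by luteolin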
ERK AVP inh: qHTS Assay for Inhibitors of the ERK Signaling Pathway using a Homogeneous Screening Assay; HEK293-V1b, vasopressin-stimulated pERK AlphaScreen; Potency, µM (doses to about 57.5 µM), inactives show top-dose activity, negative = inhibition, usual class: inhibitors; 72,000 tested, 0.99% active; AID 995, 2007; also: nearly all actives have a fitted effect of over 55% in size
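HEK293 cells stably expressing V1b receptor, preincubated 30 min at 37 °C with compound, then stimulated 5 min with 25 nM vasopressin. Phospho-ERK by AlphaScreen SureFire after 5 h RT; normalized to DMSO and vasopressin; AC50 by Hill fit.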
Active calls of the source: *; i = inactive; ? = inconclusive; · = not tested or not shown; ! = not active in a repeat; [ ] = dose if it differs, or a comment. Only some compounds are listed: those with a hit (about 6% of all), similar ones and a draw of the others. Unless noted, calls follow the shape of the dose curve; as a rule, active = well fitted curve in the direction sought with a large enough effect; inconclusive = small, poorly fitted or top-dose-only effect, or another doubt; inactive = no such curve, though single readings can be large; an effect the other way counts as inactive or inconclusive. Unless noted, % is scaled to controls: 0 for no effect and ±100 for the full control effect; potency is read from the fitted curve at half-maximal effect.

SMILES | Luciferase inh | Pol III holo inh | Tau fil binding | ALOX15 inhib | Bst PK mod | ERK AVP inh
C=CCOc1ccccc1CNCc1cccnc1 | 2% | -3% | -3% | 4% | >57 | 6%
O=c1cc(-c2ccccc2O)oc2c(O)c(O)ccc12 | -22%[11.4 µM] | 0.5µM* | 40µM* | ? | · | -4%
O=C(O)c1cc(NCc2cccs2)ccc1N1CCOCC1 | 2% | 1% | -5% | 2% | >57 | 4%
COc1ccc(-c2coc3cc(O)ccc3c2=O)cc1 | -14%[11.4 µM] | -29% | 32µM* | 3%[25.6 µM] | · | -6%
Cc1ccc2cc(CN(Cc3ccc4c(c3)OCO4)Cc3nnnn3Cc3ccco3)c(=O)[nH]c2c1C | -13% | -21% | 41% | 25µM* | >57 | 7%
C[C@]12C=CC(=O)C=C1CCC1C2C(=O)C[C@]2(C)C1CC[C@]2(O)C(=O)CO (some centres not stated) | · | · | · | 2% | · | 4%
N#CC(C(=O)NCc1ccco1)c1nc2ccccc2nc1N1CCOCC1 (configuration not stated) | 1% | -9% | 4µM* | -11% | · | -30%
CO[C@H]1COC(=O)C/C=C\[C@H](C)COC(=O)[C@@H](C)NC(=O)C/C=C\[C@@H]1C | 0%[11.4 µM] | · | · | 10%[11.4 µM] | · | -1%[11.5 µM]
COc1ccc(-n2c(=O)cnc3cnc(N4CCN(C)CC4)nc32)cc1 | 0%[11.4 µM] | -17% | -3% | -3% | · | -9%
Cc1ccc(-n2c(C)cc(C(=O)COC(=O)c3c(C)noc3C)c2C)cc1 | 25µM* | 5% | 6% | 5% | i | 4%
O=C(Nc1ccc2c(c1)oc1ccccc12)N1CCOCC1 | 20µM* | 0% | 3% | 6% | ? | 10%
Cc1ccc(OCc2nnc(SCC(=O)c3ccccc3)n2Cc2ccco2)cc1 | -1% | -4% | 49% | -15% | >57 | -30%
CCN(CC)CCOC(=O)C1(c2ccc([N+](=O)[O-])cc2)CCCC1 | 0% | 1% | 13µM*! | ? | · | 11%
Cc1ccc(NC(=O)c2ccccc2)s1 | 7.9µM* | 0% | -13% | -17% | 8.3* | -15%
Nc1ccc(C(=O)O)cc1 | · | -7% | 5% | 3% | · | 4%
Cc1nc(Nc2ccncc2)c2oc3ccccc3c2n1 | 3% | -17% | 4% | 12% | >11 | -21%
COc1ccc(C(=O)CN2C(=O)NC3(CCCc4ccccc43)C2=O)cc1OC (configuration not stated) | 1% | 2% | -8% | -23% | ? | ?
CCn1c2ccccc2c2nc3ccccc3nc21 | -7% | -12% | -13% | -30% | · | -8%
O=C(NCCC1=CCCCC1)C1CCCN(S(=O)(=O)c2cccnc2)C1 (configuration not stated) | -1% | 0% | 0% | -7% | · | -12%
N#CCCn1c(=O)c(-c2ccccc2)nc2cnc(N3CCOCC3)nc21 | -1%[11.4 µM] | -4% | 3% | 7% | · | 9%
O=C(O)C1Nc2c(C(=O)N3CCOCC3)cccc2C2C=CCC12 (configuration not stated) | -22% | -24% | 105% | -4% | · | -15%
Cc1cc(C(=O)CN2C(=O)NC3(CCCc4ccccc43)C2=O)c(C)n1Cc1cccs1 (configuration not stated) | 13µM* | 4% | 53% | -5% | · | -9%
Nc1nc(-c2ccccc2)cc(N2CCCCC2)n1 | 1% | -9% | 25µM* | -20% | · | -4%
Cn1c(=O)c(-c2cc(F)cc(F)c2)nc2cnc(N3CCNCC3)nc21 | 1%[11.4 µM] | -3% | 5µM* | 2% | · | -7%
COc1ccc(-c2nc3cnc(N4CCN(C)CC4)nc3n(Cc3cccs3)c2=O)cc1 | 0%[11.4 µM] | -5% | 262% | -29% | · | 46%
SMILES | Luciferase inh | Pol III holo inh | Tau fil binding | ALOX15 inhib | Bst PK mod | ERK AVP inh
COc1cc(-c2cc(OC)c3c(C)oc(C)c3c(=O)c2)ccc1O | 2% | -1% | -28% | 25µM* | >57 | ?
c1ccc2c(c1)NC1(CCCCC1)n1c-2nc2ccccc21 | 13µM* | 0% | 2% | 3% | i | 13%
Cc1ccc2oc(-c3ccccc3)cc(=O)c2c1 | · | · | · | 7%[25.6 µM] | · | -4%
Cn1c(=O)c(-c2cc(F)cc(F)c2)nc2cnc(Nc3ccccc3)nc21 | 0%[11.4 µM] | 12% | 6.3µM* | -2% | · | ?
COc1ccc(-c2nc3cnc(N4CCOCC4)nc3n(Cc3cccs3)c2=O)cc1 | 0%[11.4 µM] | -3% | 86% | -6% | · | -28%
C=CCOC(=O)C(C(=O)CC)C(NC(=O)OC)c1ccc(F)cc1 (configuration not stated) | · | · | · | 1%[11.4 µM] | · | 5%[11.5 µM]
N#CCCN1CCN(C(=S)c2ccc(-c3ccc(Cl)cc3)o2)CC1 | -11% | -5% | 25µM* | -21% | ? | 6%
O=C(Nc1nc2c(s1)CCCC2)c1ccc(Br)o1 | 6.3µM* | -10%[11.4 µM] | 62%[11.4 µM] | ? | · | ?
O=C(c1ccccc1)c1cc(-c2ccccc2)on1 | 1.6µM* | · | · | · | 1.9* | ·
CCOc1cc(C)c(S(=O)(=O)NC2CCCCC2)cc1C | 5% | -2% | 10µM* | -18% | >57 | -11%
CCOC(=O)c1cnc2c(C#N)c(C)nn2c1C | 2% | 6% | -4% | 9% | >57 | -19%
COc1cc(CN2CCC(C(=O)NC3CCCC3)CC2)cc(OC)c1O | 1% | -2% | 7% | 25µM* | >57 | 15%
O=C1CCCC=C1[C@@H](O)C1CCCCC1 | 1%[11.4 µM] | · | · | 0%[11.4 µM] | · | -6%[11.5 µM]
COC(=O)C1C(=O)c2c([nH]c(C(=O)OC3CCCC3C)c2C)CC1C (configuration not stated) | 10µM* | -5% | 22% | -13% | · | 32µM*
O=C(Nc1nc(-c2cccs2)cs1)c1cccc(S(=O)(=O)N2CCCCC2)c1 | 3% | -11% | -15% | -19% | >57 | -11%

Screens (PubChem)
